Source: PubChem BioAssay (Broad Institute)
Most compounds without a hit are left out; they make up all but 6.7% or so of the library.
T cruzi growth: inhibitors of T. cruzi proliferation | T. cruzi beta-gal in NIH3T3, GalScreen luminescence, 90 h | inhibition, % at 8.34 µM | actives 5.9% (n = 77,000) | AID 624255;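 active = mean inhibition above about 93%, with at least 55% of replicates each passing it, limit read from the data, passing the limit was not always enough; inconclusive = only one of those two conditions holds; inactive = neither condition holds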
C diff growth: C. difficile growth inhibition | Clostridium difficile clinical isolate growth, OD600, 24 h; active compounds read low | actives 0.25% (n = 86,000) | growth activity, negative = inhibition, % at 16 µg/mL (by protocol);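 active = mean growth activity at or below -80% and every replicate also at or below -80%; inconclusive = mean at or below -80% but some replicate above -80%; inactive = mean growth activity above -80%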;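 note: 0% = DMSO wells and -100% = levofloxacin 16 µg/mL wells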
Pf Dd2 growth: P. falciparum Dd2 growth inhibition; SYBR Green, 72 h; active compounds read low; activity change, % at 10 µM; actives 2.3% (n = 94,000); in the data active = activity change below about -80%; inconclusive = no clear call, values can overlap the other calls
* marks the source's active call; other numbers are inactive results; ? = inconclusive; · = no result shown; ! = not confirmed by another sample.

SMILES | T cruzi growth | C diff growth | Pf Dd2 growth
C[C@@H]1CN([C@H](C)CO)C(=O)c2cc(NS(=O)(=O)c3ccccc3)ccc2O[C@H]1CN(C)Cc1ccncc1 | 17 | 0 | 3
CO[C@H](CN(C)S(=O)(=O)c1ccc(F)cc1)[C@H](C)CN([C@@H](C)CO)S(=O)(=O)c1cccc(Cl)c1 | 91 | · | -30
COc1ccc2c3c([nH]c2c1)[C@@H](CO)N(Cc1cccc(Cl)c1)CC31CN(C(C)=O)C1 | · | 8 | -89*
CC(C)C#Cc1ccc2c(c1)O[C@@H](CN(C)C(=O)C1CCCCC1)[C@H](C)CN([C@@H](C)CO)S2(=O)=O | 52 | 12 | -82*
O=C(NCC1CC1)[C@H]1[C@H](CO)[C@H]2Cn3c(cccc3=O)[C@H]2N1Cc1cccc(F)c1 | · | 0 | 13
CCC(=O)N1C[C@H]2[C@@H](c3ccccc31)[C@H](CO)N2Cc1cc(F)ccc1F | 39 | -2 | 4
C[C@H](CO)N1C[C@H](C)[C@@H](CN(C)CC2CC2)Oc2cc(-c3ccccc3)ccc2S1(=O)=O | 49 | · | -12
CCCNC(=O)N1[C@H](C#N)[C@@H](c2ccc(-c3cccc(OC)c3)cc2)[C@@H]1CO | 77 | 3 | -52
C[C@@H]1CN([C@@H](C)CO)C(=O)c2cc(NC(=O)CCCN(C)C)ccc2O[C@@H](C)CCCCO[C@H]1CN(C)Cc1ccc(C(F)(F)F)cc1 | 83 | 2 | -84*
Cc1ccc(S(=O)(=O)N(C)C[C@H]2OCCCC[C@@H](C)Oc3ccc(NC(=O)c4ccccc4)cc3C(=O)N([C@@H](C)CO)C[C@H]2C)cc1 | 11 | · | -65
C[C@@H]1CCCCO[C@H](CN(C)S(=O)(=O)c2ccccc2)[C@@H](C)CN([C@@H](C)CO)C(=O)c2cc(NC(=O)C3CCCCC3)ccc2O1 | 45 | -2 | -80*
COc1ccc(CN2C[C@@H](C)[C@H](OC)CN(C)C(=O)c3cc(NC(=O)C4CC4)ccc3OC[C@H]2C)cc1 | 26 | · | -11
Cc1ccc(S(=O)(=O)N(C)C[C@H]2Oc3cc(C4=CCCC4)ccc3S(=O)(=O)N([C@@H](C)CO)C[C@@H]2C)cc1 | · | 4 | -50
C[C@@H]1CCCCO[C@@H](CN(C)Cc2ccc(Cl)c(Cl)c2)[C@H](C)CN([C@H](C)CO)C(=O)c2cc(NC(=O)c3ccccc3)ccc2O1 | · | 10 | -81*
N#C[C@@H]1[C@H](c2ccc(C#Cc3ccc(F)cc3)cc2)[C@@H](CO)N1C(=O)C1CCC1 | 93 | -21 | -35
COc1cccc(NC(=O)N(C)C[C@H]2Oc3cc(C#CC4(O)CCCC4)ccc3S(=O)(=O)N([C@H](C)CO)C[C@H]2C)c1 | · | 0 | -57
CCCNC(=O)N1CC2(C1)CN(S(C)(=O)=O)[C@@H](CO)c1c2c2ccc(OC)cc2n1C | · | -10 | 43
COc1ccc2c3c([nH]c2c1)[C@H](CO)N(Cc1ccncc1)CC31CN(Cc2ccc(-c3ccccn3)cc2)C1 | · | 5 | -89*
Cc1ccc(S(=O)(=O)N(C)C[C@@H]2OCCCC[C@H](C)Oc3ccc(NS(=O)(=O)c4ccc(F)cc4)cc3C(=O)N([C@@H](C)CO)C[C@@H]2C)cc1 | 113 | 3 | -47
Cc1ccc(S(=O)(=O)N(C)C[C@@H]2OCCCC[C@@H](C)Oc3ccc(NC(=O)Nc4c(C)noc4C)cc3C(=O)N([C@@H](C)CO)C[C@H]2C)cc1 | -22 | 3 | -31
CO[C@H]1CN(C)C(=O)c2ccc(NC(=O)Nc3ccccc3)cc2OC[C@@H](C)N(C(=O)Nc2c(C)noc2C)C[C@@H]1C | -35 | -5 | -1
C/C=C/c1ccc2c(c1)O[C@@H](CN(C)C(=O)c1ccc3c(c1)OCO3)[C@@H](C)CN([C@@H](C)CO)S2(=O)=O | 28 | 3 | -25
COc1ccc2c3c([nH]c2c1)[C@@H](CO)NCC31CCN(S(=O)(=O)c2cccs2)CC1 | · | -4 | -49
Cc1ccc(S(=O)(=O)N(C)C[C@@H]2OCCCC[C@H](C)Oc3ccc(NS(=O)(=O)c4ccc(Cl)cc4)cc3C(=O)N([C@H](C)CO)C[C@@H]2C)cc1 | 108* | 0 | -46
C[C@H](CO)N1C[C@H](C)[C@@H](CN(C)C(=O)NC2CCCC2)Oc2ncc(-c3ccccc3)cc2C1=O | -12 | 5 | -6
SMILES | T cruzi growth | C diff growth | Pf Dd2 growth
CC(C)[C@@H](C)NC(=O)N(C)C[C@H]1OCc2ccccc2-c2c(n(C)c3ccccc23)C(=O)N([C@H](C)CO)C[C@H]1C | -33 | · | -37
C[C@@H]1CN([C@@H](C)CO)C(=O)c2cccc(NC(=O)c3nc4ccccc4s3)c2O[C@@H]1CN(C)C(=O)Nc1cccc2ccccc12 | 41 | · | -88*
COc1ccc(NC(=O)Nc2ccc3c(c2)[C@@H]2C[C@@H](CC(=O)N4CCN(C)CC4)O[C@H](CO)[C@@H]2O3)cc1 | 12 | -3 | 12
C[C@@H]1CN([C@@H](C)CO)C(=O)c2cc(NC(=O)Nc3ccc4c(c3)OCO4)ccc2O[C@@H](C)CCCCO[C@@H]1CN(C)S(=O)(=O)c1ccc(F)cc1 | 44 | 1 | -74
COc1ccc(NC(=O)N2CCC3(CC2)CN(C(=O)C2CCC2)[C@H](CO)c2c3c3ccc(OC)cc3n2C)cc1 | · | -9 | -90*
C[C@@H]1CN([C@@H](C)CO)S(=O)(=O)c2ccc(C#Cc3ccccc3)cc2O[C@H]1CN(C)C(=O)C1CC1 | 67 | -15 | -89*
C[C@H]1CN([C@@H](C)CO)C(=O)c2cc(NC(=O)CCCCCC(=O)Nc3ccccc3N)ccc2O[C@H]1CN(C)Cc1ccc(Oc2ccccc2)cc1 | · | 12 | -75
COc1ccc(NC(=O)Nc2cccc3c2O[C@H](CN(C)Cc2ccc(C(=O)Nc4ccccc4N)cc2)[C@H](C)CN([C@H](C)CO)C3=O)cc1 | 74 | 7 | -93*
Cc1ccc(S(=O)(=O)N(C)C[C@H]2OCCCC[C@H](C)Oc3ccc(NC(=O)Nc4ccc(C(F)(F)F)cc4)cc3C(=O)N([C@H](C)CO)C[C@H]2C)cc1 | · | 3 | -74
O=C(c1cccc(F)c1)N1CC[C@@H]2[C@H](CO)Nc3ccc(C#Cc4ccc(F)cc4)cc3[C@@H]21 | 95 | 12 | -16
C[C@H]1CN([C@@H](C)CO)C(=O)c2cc(C#Cc3ccccn3)cnc2O[C@@H]1CN(C)Cc1ccncc1 | 65 | -1 | -9
O=C(c1ccncc1)N1CC(=O)N2[C@H](C1)[C@@H](c1ccc(-c3cccnc3)cc1)[C@@H]2CO | · | -1 | -86*
Cc1cccc(-c2ccc([C@H]3[C@@H](CO)N4CCCCN(C(=O)NC(C)C)C[C@@H]34)cc2)c1 | 92 | -20 | 1
C[C@@H]1CCCCO[C@H](CN(C)S(=O)(=O)c2ccc(Cl)cc2)[C@@H](C)CN([C@@H](C)CO)C(=O)c2cc(NC(=O)Nc3cccc4ccccc34)ccc2O1 | 95 | -1 | -81*
Cc1noc(C)c1NC(=O)N(C)C[C@@H]1Oc2ccc(NS(=O)(=O)c3cn(C)cn3)cc2CC(=O)N([C@@H](C)CO)C[C@H]1C | 6 | -5 | 40
CN1C(=O)c2cc(NC(=O)c3ccc4c(c3)OCO4)ccc2OC[C@H]2O[C@H](CC(=O)O)CC[C@H]21 | 12 | 0 | 9
COc1ccc(S(=O)(=O)Nc2ccc3c(c2)C(=O)N([C@@H](C)CO)C[C@H](C)[C@H](CN(C)C(=O)Nc2cccc4ccccc24)OCCCC[C@H](C)O3)cc1 | 82 | · | -86*
Cc1noc(C)c1S(=O)(=O)N(C)C[C@H]1OCCCC[C@@H](C)Oc2ccc(NC(=O)Nc3ccccc3)cc2C(=O)N([C@@H](C)CO)C[C@@H]1C | · | -8 | -79
COc1ccc(S(=O)(=O)Nc2cccc3c2O[C@H](CN(C)Cc2ccc(C(=O)Nc4ccccc4N)cc2)[C@H](C)CN([C@@H](C)CO)C3=O)cc1 | 95 | 2 | -86*
C[C@H]1CCCCO[C@@H](CN(C)CC2CCCCC2)[C@@H](C)CN([C@@H](C)CO)C(=O)c2cc(NC(=O)Nc3ccc(C(F)(F)F)cc3)ccc2O1 | 86 | -68 | -82*
